The results in this text go back to PubChem BioAssay AID485270 (The Scripps Research Institute Molecular Screening Center, 2010).

Out of some 330,000 compounds screened, about 5,800 (1.8%) were called active. The sample as a whole holds a higher share of actives than the screen did. Values without a mark were called inactive. Rule as the data show it: active = inhibition mostly above about 38% (no sharp cut-off); inactive = mostly below about 40%.

Chain of Orexin/Hypocretin receptor type 1 (Homo sapiens) (O43613 whole entry, looked up): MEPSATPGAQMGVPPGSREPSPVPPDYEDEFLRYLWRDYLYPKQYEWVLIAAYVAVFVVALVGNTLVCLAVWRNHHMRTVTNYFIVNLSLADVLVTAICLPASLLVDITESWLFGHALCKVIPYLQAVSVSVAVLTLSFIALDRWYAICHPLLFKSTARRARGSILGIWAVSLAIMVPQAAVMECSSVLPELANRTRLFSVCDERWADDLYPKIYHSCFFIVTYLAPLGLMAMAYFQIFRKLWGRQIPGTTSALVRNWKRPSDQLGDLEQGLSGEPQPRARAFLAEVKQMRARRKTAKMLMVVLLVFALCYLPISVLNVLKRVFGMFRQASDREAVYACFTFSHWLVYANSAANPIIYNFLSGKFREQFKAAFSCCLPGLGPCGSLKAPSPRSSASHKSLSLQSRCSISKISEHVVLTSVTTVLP

This assay has as its target Orexin/Hypocretin receptor type 1 (Homo sapiens) (UniProt O43613). In words: blocks the human orexin 1 receptor (AID 485270).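 Also: 0% = agonist challenge alone and 100% = reference antagonist.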 The following applies: OX1R-expressing cells, FRET antagonist read-out; at 6.6 µM; stronger effect = higher value.
For the compound `O=C(Nc1ccccc1F)c1ccc(Cn2cc(Br)cn2)cc1`, the inhibition is 8.12%.
On to `COCCNC(=O)Nc1ccc2nc(-c3ccco3)c(-c3ccco3)nc2c1`, for which the inhibition is 113% (active).
In the case of `COc1cccc(NC(=O)CN(C)C(=O)c2ccccc2CCc2ccccc2)c1` it was 67.5% (active); in that of `CC(NC(=O)COC(=O)Cn1cc(C(F)(F)F)ccc1=O)c1ccccc1` (stereo not drawn), 3.44%.
With `Cc1ccc(NC(=O)COC(=O)C2CC2)cc1S(=O)(=O)N1CCOCC1`, the inhibition was 4.49%.
As for `CCOc1ccc(N(CC)S(=O)(=O)c2cccc3nsnc23)cc1`, the inhibition was 21.1%.
In the case of `CN(C(=O)c1cccc(NC(=O)Cc2ccc([N+](=O)[O-])cc2)c1)C1CCC1` it was 2.95%; in that of `O=C(CN1C(=O)c2cccc3cccc(c23)C1=O)N1CCCCC1`, 79.7% (active).
In the case of `Nc1c(-c2ccc(F)cc2)cnc2ncnn12` it was 7.26%; in that of `CC(C)OC(=O)c1c(NC(=O)c2ccco2)sc2c1CCCC2`, 12.4%; in that of `O=C(NCCNc1ccccc1[N+](=O)[O-])c1ccccc1F`, 9.6%.
For `Oc1ccc(N=Cc2sc3ccccc3c2Cl)cc1`, the inhibition is 36.6%.
To `CNC(=O)c1cc2c(ccc3ccccc32)oc1=N` belongs 50.1%; to `Cc1cc(C)c(C#N)c(SCc2ccccc2C(=O)O)n1`, 27.5%; to `O=S(=O)(Nc1ncnc2sccc12)c1cccc(F)c1`, 3.31%.
`COc1ccc(-c2nc3cnccn3c2NC2CCCCC2)cc1-c1cccc(Cl)c1`: the inhibition is 14.3%.
To `O=C(N/N=C/c1sc(N2CCCCC2)nc1-c1cccs1)c1cccnc1` belongs 111% (active).
To `CCOC(=O)C1=C(C)NC(=O)N(C(C)=O)C1c1ccc(Cl)cc1` (stereo not drawn) belongs 12.3%.
In the case of `O=C(Oc1ccc(Br)cc1C(=S)N1CCOCC1)c1cccc([N+](=O)[O-])c1`, the inhibition is 18.1%.
Consider `CCCOc1ccc(Cc2c(O)nc(SC)[nH]c2=O)cc1C`, for which the inhibition was 11.5%.
Consider `COC(=O)[C@]1(Cc2ccccc2)N[C@H](CN(C)S(=O)(=O)c2ccc(OC(F)(F)F)cc2)[C@@H]2C(=O)N(Cc3ccccc3)C(=O)[C@@H]21`, for which the inhibition is 5.26%.
For `CC1CCN(c2ccc([N+](=O)[O-])cc2C(N)=O)CC1`, the inhibition was 65.8%.
`C=CC[C@@H](CC(=O)N[C@@H](CO)Cc1ccccc1)C(=O)NCCOC(=O)[C@@H](CC=C)CC(=O)OC(C)(C)C`: the inhibition was 14.3%.
To `Cc1ccsc1C(=O)NNC(=O)COc1ccc(Br)cc1` belongs 3.22%.
In the case of `Cc1ccc(N2C(=O)N3[C@@H]4c5ccccc5OC[C@@H]4[C@@H](c4ccccc4)[C@@]3(C)C2=O)cc1`, the inhibition was 4.13%.
In the case of `COc1ccc(-c2cc(C(=O)N(C)Cc3ccccc3)c3ccccc3n2)cc1` it was 1.22%.
As to `COC(=O)N/N=C/c1ccc(/C=N/NC(=O)OC)cc1`, the inhibition was 48.6%.
In the case of `COc1ccc(S(=O)(=O)NC(C)c2ccccc2)cc1C(=O)N1CCCCC1` (stereo not drawn), the inhibition was 78.9% (active).
Take `CCOCc1c(C(=O)N2CCN(Cc3ccc(Br)s3)CC2)oc2ccccc12`: the inhibition was 5.32%.
In the case of `COc1cc(/C=C/C(=O)OCC(=O)NC2CC2)cc(OC)c1OC` it was 3.2%.
As for `COc1ccccc1-n1c(-c2cc(-c3ccco3)[nH]n2)n[nH]c1=S`, the inhibition was 4.56%.
`COc1cc(C(=O)OCc2cc(=O)n3ccsc3n2)ccc1OC(C)C`: the inhibition was 8.65%.
In the case of `CSCCC(NC(=O)c1ccc(=O)n(C)n1)c1nc2ccccc2[nH]1` (stereo not drawn) it was 12.2%; in that of `Cc1cccc(-n2ncc3c(=O)[nH]c(SCC(=O)Nc4cc(C)on4)nc32)c1`, 10.5%.
On to `O=C(/C=C/c1ccco1)Nc1cccc(-c2nc3ccccc3[nH]2)c1`, for which the inhibition was 86.8% (active).
Consider `COC(=O)Cn1c(O)c(N=NC(=O)OC)c2ccccc21`, for which the inhibition is 41.9%.
To `C[n+]1ccccc1C1CCCC/C1=N\Nc1ccc([N+](=O)[O-])cc1[N+](=O)[O-]` (stereo not drawn) belongs 93.3% (active); to `O=C(COC(=O)/C=C/c1ccc(Br)o1)Nc1cccc(S(=O)(=O)N2CCOCC2)c1`, 4.21%; to `COc1ccc(/C(O)=C2/C(=O)C(=O)N(CCCN(C)C)C2c2ccccc2)cc1OC` (stereo not drawn), 4.51%.
In the case of `CCC(=O)N1CCc2cc(S(=O)(=O)CCC(=O)N3CCN(c4ccccc4F)CC3)ccc21` it was 5.14%.
Take `COc1cc(OC)cc(-c2sc3ccc(OC)cc3c2-c2ccc3cc[nH]c3c2)c1`: the inhibition was 18.3%.
In the case of `N#Cc1cc([N+](=O)[O-])ccc1NC(=O)COC(=O)c1cnccn1` it was 30.6%; in that of `Cc1ccc(CNC(=O)c2ccc3c(c2)S(=O)(=O)c2ccccc2C3=O)cc1`, 61.7%; in that of `COc1cc(C=NNC(=O)c2cccnc2)ccc1OC(=O)c1ccccc1F`, 8.6%.
In the case of `CCC(=O)OCCNc1nc(-c2ccccc2)nc2ccccc12` it was 48.8% (active).
As to `COc1cc(OC)cc(C(=O)NC(C(=O)N2CCC2)C(C)C)c1` (stereo not drawn), the inhibition is 4.23%.
In the case of `CCCCN(CC)C(=O)C1CCCN(S(=O)(=O)c2cccc3nsnc23)C1` (stereo not drawn) it was 39.7% (active); in that of `COc1ccccc1NS(=O)(=O)c1ccc(C)c(C(=O)NNC(=O)c2csc(N3CCOCC3)n2)c1`, 2.72%; in that of `CC(=O)Nc1ccc(NC(=S)NC(=O)c2ccc([N+](=O)[O-])c(C)c2)cc1`, 4.21%.
On to `COCC(=O)N=Nc1c(O)[nH]c2ccccc12`, for which the inhibition was 68.8% (active).
Take `O=[N+]([O-])c1ncc(Br)cc1Nc1ccccc1`: the inhibition was 54.1% (active).
To `O=C(Cn1cnc2c(OCc3ccccc3)ncnc21)NCCCn1ccnc1` belongs -0.28%.
Regarding `O=C(Cn1cnc2c(OCc3ccccc3)ncnc21)NCc1nc2ccccc2[nH]1`, the inhibition was 14.3%.
As to `C=CCn1c(SCC(=O)NCc2ccccc2)nnc1-c1cc(Br)ccc1O`, the inhibition was 13.4%.
Consider `CCn1c(Cc2cccs2)nnc1SCC(=O)c1ccc(C)cc1`, for which the inhibition is 14.7%.
As for `CCn1c(=N)c(C(=O)NCCCOC)cc2c(=O)n3cccc(C)c3nc21`, the inhibition was 141% (active).
Turning to `O=C(OCC(=O)N1CCCCC1)c1ccc(OC(F)(F)F)cc1`, the inhibition is 10.9%.
Take `O=C(OCc1ccc([N+](=O)[O-])cc1)c1ccccn1`: the inhibition is 5.7%.
Take `Cc1noc(C)c1NC(=O)Nc1ccc2c(c1)C(=O)N([C@H](C)CO)C[C@H](C)[C@@H](CN(C)C(=O)Nc1ccccc1)O2`: the inhibition is -3.75%.
To `O=C(NCC1CCCO1)c1cc(-c2ccccc2)nc2ccccc12` (stereo not drawn) belongs -0.29%.
In the case of `Cc1sc(NC(=O)c2ccc3ncsc3c2)c(C(N)=O)c1C` it was 43.8% (active); in that of `COc1cc(Cl)c(C)cc1NC(=O)CSc1nnc(-c2cccnc2)n1Cc1ccco1`, 15.5%; in that of `COc1ccc2ccccc2c1/C=N/NC(=O)c1cc(C)[nH]n1`, 39.3%.
For `COc1cc(Cl)ccc1OCc1cc(C(=O)N2CC[C@@H]3CCCC[C@H]3C2)no1`, the inhibition is -0.82%.
For the compound `COc1ccc(S(=O)(=O)N(C)C[C@H]2Oc3c(NC(=O)Nc4ccc5c(c4)OCO5)cccc3C(=O)N([C@H](C)CO)C[C@@H]2C)cc1`, the inhibition is 6.37%.
In the case of `COc1ccc(N2CC(C(=O)NCCN3C(=O)S/C(=C\c4cccnc4)C3=O)CC2=O)c(OC)c1` (stereo not drawn) it was 153% (active); in that of `C#CCOCCOCCOCCNc1nc(N2CCN(C(=O)[C@H](CCC(=O)O)n3cc(CN)nn3)CC2)nc(N2CCN(C(=O)[C@H](CCC(=O)O)n3cc(CN)nn3)CC2)n1`, 4.4%.
To `Nc1ncnc2c1ncn2[C@@H]1O[C@H](CNS(=O)(=O)c2ccc(-c3ccno3)s2)[C@@H](O)[C@H]1O` belongs 6.23%; to `Cn1c(N)c(C(=O)COC(=O)c2cccc(S(=O)(=O)N3CCOCC3)c2)c(=O)n(C)c1=O`, 13.1%; to `CCOc1ccc(/C=C/C(=O)OCC(=O)c2ccccc2OC)cc1OC`, 62.2% (active).
In the case of `O=C(OCC(=O)N1CCCCCC1)c1ccc(Cl)nc1` it was 9.15%; in that of `CC(NC(=O)c1ccccc1C(=O)O)c1ccc(-n2ccnc2)cc1` (stereo not drawn), 14.7%; in that of `CC(=O)Nc1ccc(Nc2c([N+](=O)[O-])cc(S(C)(=O)=O)cc2[N+](=O)[O-])cc1`, 98% (active).
For `CN(C)/N=C/c1cc(Cl)cc([N+](=O)[O-])c1O`, the inhibition is 46.4%.
In the case of `CC[C@]12c3[nH]c4cc(CCC(=O)N(C)C)ccc4c3CCN1C(=O)[C@@H](CC(=O)NCCCn1ccnc1)C[C@@H]2C(=O)N1CCN(C(=O)C2CC2)CC1` it was 10.3%; in that of `C[C@H](CO)N1C[C@H](C)[C@@H](CN(C)C(=O)Nc2ccc3c(c2)OCO3)Oc2c(cccc2N(C)C)C1=O`, -4.67%.
In the case of `O=C(CN1C(=O)NC(Cc2c[nH]c3ccccc23)C1=O)Nc1ccccc1C(F)(F)F` (stereo not drawn), the inhibition was 3.6%.
For the compound `O=C(CN1C(=O)/C(=C\c2ccc(C(F)(F)F)cc2)Sc2ccccc21)NCc1ccco1`, the inhibition was 38.3%.
To `O=C(NCc1ccc2c(c1)OCO2)c1cc([N+](=O)[O-])ccc1N1CCOCC1` belongs 19.9%; to `Cc1ccc(C(=O)Nc2ccn(C)n2)cc1`, -1.37%.
In the case of `CN(C(=O)CSc1nnc(-c2n[nH]c3ccccc23)o1)c1ccccc1` it was 91.9% (active).
In the case of `COCCCNC(=S)NC(=O)c1ccccc1` it was 6.25%.
With `CC(C)c1nnc(NC(=O)C2CCCN2S(=O)(=O)c2ccc(Cl)cc2)s1` (stereo not drawn), the inhibition is 39.3%.
To `Cc1ccc(C)c(-c2nnc(NC(=O)CS(=O)(=O)c3ccccc3)o2)c1` belongs 12.7%; to `CCCCN(C)CCNC(=O)C1CCCN(S(=O)(=O)c2cccc3nsnc23)C1` (stereo not drawn), 26.9%.
`O=C(NCC#CCSc1nnc(-c2cccc3ccccc23)o1)c1cccs1`: the inhibition is 8.58%.
Take `Cc1ccc(S(=O)(=O)N2CCN(C(=O)COC(=O)CNC(=O)c3ccc(C(C)(C)C)cc3)CC2)c(C)c1`: the inhibition is 1.85%.
In the case of `O=C(Nc1nccs1)C1CCCN1S(=O)(=O)c1cccc2cccnc12` (stereo not drawn) it was 47.1% (active).

The term inhibition denotes the change of the read-out against control, counted positive when it falls.
